Laboratory results from PubChem BioAssay AID493056 (National Center for Advancing Translational Sciences (NCATS), 2011).
Several values for one entry are separate records, joined by “and”; a condition that tells them apart may be missing. Equal values may be shown once. Hit rate of the full screen: of about 360,000 compounds, about 2,400 (0.67%) were called active. The sample holds actives, similar compounds and a random draw of the others, so the mix is not that of the screen. Rule as the data show it: active = enhancement above about 30%; inactive = the rest. The source holds several records for some structures; these can differ, active in one and inactive in another.

molecular target: Thyrotropin-releasing hormone receptor (Homo sapiens) (UniProt P34981); experiment: qHTS for Small Molecule Agonists and Allosteric Enhancers of Human TRH Receptor: Primary Screen for Enhancers; settings: TRHR cells, fluo-8 calcium fluorescence, EC20 TRH enhancement; at 2 µM; stronger effect = higher value; also: 0% is about no effect
Outline: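 Enhancer read-out: after compound pinning and an initial kinetic agonist-mode read, an EC20 of TRH (10 nM final) was injected and fluo-8 calcium signal (Ex 480/Em 530) followed at 1 s/cycle for 100 cycles in TRHR-expressing cells.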

Chain of Thyrotropin-releasing hormone receptor (Homo sapiens) (P34981 whole entry, looked up): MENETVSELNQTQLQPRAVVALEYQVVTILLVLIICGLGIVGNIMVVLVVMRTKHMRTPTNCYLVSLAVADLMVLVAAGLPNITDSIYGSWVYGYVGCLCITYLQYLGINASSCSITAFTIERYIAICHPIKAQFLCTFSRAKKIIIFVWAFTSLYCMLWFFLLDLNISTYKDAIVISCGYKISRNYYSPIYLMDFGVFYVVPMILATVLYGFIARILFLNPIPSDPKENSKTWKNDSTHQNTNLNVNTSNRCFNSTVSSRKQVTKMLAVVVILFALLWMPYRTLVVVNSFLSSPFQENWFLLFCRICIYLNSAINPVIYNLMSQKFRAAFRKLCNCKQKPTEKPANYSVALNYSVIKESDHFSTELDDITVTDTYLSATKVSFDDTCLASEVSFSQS

Row | Compound | enhancement
1 | Cn1c(C(=O)N2CCC(C(=O)N3CCN(c4ccccc4)CC3)CC2)cc2sccc21 | 0.218% (inactive)
2 | CCOC(=O)c1nn(-c2cccc(C)c2)cc1C(=O)c1ccccc1 | 11% (inactive)
3 | Cc1ccc(S(=O)(=O)N(CC(=O)Nc2ccc(Cl)cc2Cl)c2ccccc2C)cc1 | -0.851% (inactive)
4 | CCOC(=O)c1[nH]c(C)c(C(=O)OCC(=O)N2c3ccccc3CC2C)c1C (centres undefined) | -0.269% (inactive)
5 | COc1cccc(N2CC(NC(=O)/C=C\c3ccccc3)CC2=O)c1 (centres undefined) | 5.73% (inactive)
6 | COC(=O)c1cc(NC(=O)CN2CCN(C(C)=O)CC2)cc(C(=O)OC)c1 | 6.58% (inactive)
7 | COc1cccc(CC2(CO)CCN(Cc3cnc(-c4cccc(C)c4)nc3)CC2)c1 | 1.96% (inactive)
8 | CCCn1c2ccccc2c2cnn(CC(=O)N(C)c3ccccc3CC)c(=O)c21 | 33.2% (active)
9 | CCOC(=O)c1sc(NC(=O)CSc2nc(O)c(Cc3ccccc3)c(=O)[nH]2)nc1C | 0.15% (inactive)
10 | Cc1ccc(OC(=O)CSc2nnc(-c3cccs3)o2)cc1 | -4.22% (inactive)
11 | COc1ccccc1Nc1nc(N)nc(N)c1S(=O)(=O)c1ccccc1 | 2.56% (inactive)
12 | CC(C)(C)c1ccc(OCC(=O)N2CCC(c3nc4ccccc4s3)CC2)cc1 | -1.99% (inactive)
13 | CCCn1c(C2CCCN2c2nc(-c3ccc(OC)cc3)cs2)nc2ccccc21 (centres undefined) | -1.81% (inactive)
14 | CCN(CC)c1cc(NC2CCCCC2)c2c3c(onc13)-c1ccccc1C2=O | 3.4% (inactive)
15 | O=C(Cn1cnc2ccccc2c1=O)NCC1COc2ccccc2O1 (centres undefined) | 38.9% (active)
16 | O=C(CSc1nnc(-c2ccccc2F)o1)Nc1cccc(C(F)(F)F)c1 | 8.13% (inactive)
17 | CCCN(CCC)CCCNC(=O)Cn1ncc2c3ccccc3n(Cc3ccccc3)c2c1=O | 3.33% (inactive)
18 | Cc1cc(Cl)ccc1OCC(=O)N(Cc1ccc(N(C)C)cc1)C1CCS(=O)(=O)C1 (centres undefined) | -2.26% (inactive)
19 | CC(C)Oc1ccc(NC(=O)c2cc3ccccc3o2)cc1 | 7.33% (inactive)
20 | CCOc1cc(-c2nnc(SCC(=O)NC3CCCCC3)nc2-c2ccc(OC)c(OCC)c2)ccc1OC | -3.44% (inactive)
21 | COC(=O)/C(C#N)=C/c1occc1C | 32.7% (active)
22 | CCc1ccc(NC(=O)c2cc3c(=O)n(Cc4cccnc4)ccc3nc2C)cc1 | 3.22% (inactive)
23 | Cc1c(CN2CCC(CO)(CCOc3ccccc3)CC2)[nH]c2ccc(Cl)cc12 | 35.6% (active)

Row | Compound | enhancement
24 | C/C(=N/OC(=O)c1ccc(Br)cc1)c1ccc(C)cc1 | 61.7% (active)
25 | CCCn1c2ccccc2c2cnn(CC(=O)NCCCOC(C)C)c(=O)c21 | 10.8% (inactive)
26 | CN(Cc1ccccc1)c1ccc(-c2nc(-c3ccccc3)no2)cc1[N+](=O)[O-] | 5.53% (inactive)
27 | COc1ccc(-n2cnnc2SCC(=O)Nc2cccc(S(N)(=O)=O)c2)cc1 | 17.5% (inactive)
28 | Cc1ccc(C)c(N2CCN(S(=O)(=O)c3ccc4c(c3)C(C(C)C)C(=O)N4)CC2)c1 (centres undefined) | -4.92% (inactive)
29 | Cc1cccc(NC(=O)c2nnn(CC(=O)Nc3ccc(C(C)C)cc3)c2N)c1C | 16.4% (inactive)
30 | CCOC(=O)c1ccc(N2C(=O)c3[nH]nc(-c4ccccc4)c3C2c2ccc(C(C)C)cc2)cc1 (centres undefined) | 7.37% (inactive)
31 | COc1cccc(C(=O)NCCSc2ccc(Br)cc2)c1 | 31.9% (active)
32 | CCOc1ccc(N(CC)C(=O)c2noc3c2COc2ccc(C)cc2-3)cc1 | -7.18% (inactive)
33 | COc1ccc(CNC(=O)C2=Cc3cccc(OC)c3OC2)cc1OC | -3.7% (inactive)
34 | O=C(CNC(=O)c1ccc(Cl)cc1Cl)OC(C(=O)Nc1cc(C(F)(F)F)ccc1Cl)c1ccccc1 (centres undefined) | 10.6% (inactive)
35 | O=C(C1COc2ccccc2O1)N(Cc1cccnc1)c1nc2c(F)cc(F)cc2s1 (centres undefined) | -1.37% (inactive)
36 | CCCC(=O)Nc1ccc(NC(=O)c2sc3ccccc3c2Cl)cc1 | -1.06% (inactive)
37 | CCOc1ccc(NC(=O)COc2ccc(C(=O)NC3CCCc4ccccc43)cc2OC)cc1 (centres undefined) | 3.25% (inactive)
38 | N#Cc1ccc(Oc2cc(C(F)(F)F)nc(-c3ccccn3)n2)cc1 | 55.8% (active)
39 | Cc1cccc(-c2nc(SCC(=O)Nc3cc(C)on3)c3c(=O)n(C)c(=O)n(C)c3n2)c1 | 2.9% (inactive)
40 | CCOC(=O)CSc1nc(N2CCOCC2)c2c(c1C#N)CC(C(C)C)OC2 (centres undefined) | -9.38% (inactive)
41 | O=C(COC(=O)C12CC3CC(CC(C3)C1)C2)NCc1ccco1 | -2.58% (inactive) and 33.9% (active)
42 | Cc1ccccc1OCc1nc2c3cnn(-c4ccccc4F)c3ncn2n1 | 8.56% (inactive)
43 | CCOC(=O)C1CCN(c2csc3ccc(C)cc3c2=O)CC1 | -6.67% (inactive)
44 | Cc1cccc(Cn2c(CN3CCC(C(=O)NCc4ccccc4Cl)CC3)cc3ccccc32)c1 | -3.11% (inactive)
45 | Cc1cccc(Cc2c(C)nc3nc(SCc4ccccc4Cl)nn3c2C)c1 | -3.69% (inactive)
46 | Cc1ccccc1CC1(CO)CCCN(Cc2ccc3c(c2)OCCO3)C1 (centres undefined) | 2.06% (inactive)

Row | Compound | enhancement
47 | Cc1ccc(C)c(NC(=O)C2CCCN(S(=O)(=O)c3cn(C)cn3)C2)c1 (centres undefined) | 12.8% (inactive)
48 | C=CCC1=C/C(=C\c2c(N)n3nc(CC(=O)N4CCOCC4)sc3nc2=O)C=C(OC)C1=O | 52.7% (active)
49 | O=c1[nH]oc(O)c1-c1ncc(C(F)(F)F)cc1Cl | 0.0064% (inactive)
50 | CCOC(=O)Cc1csc(NC(=O)CN(C)S(=O)(=O)c2ccc3c(c2)CCC(=O)N3)n1 | 32.8% (active)
51 | COC(=O)c1cc(N2CCNCC2)nc2ccccc12 | 50.7% (active)
52 | Cc1nc2sc(C)c(C)n2c(=O)c1S(=O)(=O)NCCc1ccc(Cl)cc1 | 2.98% (inactive)
53 | CC(=O)c1ccc(N2CCN(C3C(=O)c4ccccc4N3C(C)=O)CC2)cc1 (centres undefined) | -5.78% (inactive)
54 | CCCc1cc(=O)[nH]c(SCC(=O)c2c(N)n(CC(C)C)c(=O)n(C)c2=O)n1 | 38.3% (active)
55 | CCCCN(CC)CCCNC(=O)c1nn(C)c2c1CSc1ccccc1-2 | -0.263% (inactive)
56 | N#Cc1nc(Nc2cccc(Cl)c2)nc(NC2CCCC2)n1 | -7.23% (inactive)
57 | O=C(O)c1ccc(Nc2nc(-c3ccccc3)c3cc(Br)ccc3n2)cc1 | 7.15% (inactive)
58 | COc1ccccc1N1CCN(C(=O)C2Cc3ccccc3CN2C(=O)c2ccco2)CC1 (centres undefined) | 6.6% (inactive)
59 | O=C(NCCCNCc1ccccc1)c1ccc(/C=N/O)nc1 | 15.9% (inactive)
60 | Cc1nc(NC(=O)CN(C)S(=O)(=O)c2ccc(Cl)cc2)sc1C | 4.55% (inactive)
61 | O=c1c2cccnc2n(Cc2cccc(F)c2)c(=O)n1Cc1ccccc1Cl | -4.81% (inactive)
62 | COC(=O)c1cccc(NC(=O)CSc2nc(C)cc(=O)[nH]2)c1 | 36.7% (active)
63 | O=C(COC(=O)c1ccccc1Br)Nc1nnc(-c2ccccc2)o1 | 32.2% (active)
64 | Cc1cccc(NC(=O)CN2CCCN(S(=O)(=O)c3ccc(Br)s3)CC2)c1 | 9.87% (inactive)
65 | COc1ccc(C2CC(=O)Nc3c2c(=O)nc2c(C)cccn32)cc1OC (centres undefined) | 15% (inactive)
66 | COc1ccc(-c2ccc(=O)n(CC(=O)Nc3ccc(Br)cc3F)n2)cc1 | 5.81% (inactive)
67 | COC(=O)c1cccc(Cn2nnc3sc4c(c3c2=O)CCC(C(C)(C)C)C4)c1 (centres undefined) | -1.23% (inactive)
68 | CCOC(=O)c1c(NC(=O)Cc2coc3ccc(CC)cc23)sc2c1CCC2 | -3.01% (inactive)
69 | CC(=O)c1ccc(N2CCN(c3nc4c(S(=O)(=O)c5ccccc5)nnn4c4ccc(Cl)cc34)CC2)cc1 | 1.21% (inactive)

Row | Compound | enhancement
70 | CCOc1ccc(C(NC(=O)c2cc(OC)c(OC)c(OC)c2)c2cc(Cl)c3cccnc3c2O)cc1 (centres undefined) | 8.01% (inactive)
71 | CCOc1cc2[nH]c(=O)n(Cc3ccc(C(=O)NCCN(CC)CC)cc3)c(=O)c2cc1OCC | 6.62% (inactive)
72 | Cc1oc(-c2ccccc2F)nc1CN1CCC(C(=O)NCCc2ccc(Cl)cc2)CC1 | 31.8% (active)
73 | Cc1cc(C)cc(NS(=O)(=O)c2ccc(-c3cc(C)no3)s2)c1 | -5.49% (inactive)
74 | O=C(Nc1ccc(F)cc1)c1cccnc1N1CCOCC1 | -2.71% (inactive)
75 | CCOc1cc(C2C(C(=O)Nc3ccc(OC)cc3)=C(C)Nc3nc(SC)nn32)ccc1O (centres undefined) | -5.28% (inactive)
76 | Cc1ccc(NNC(=O)c2cccs2)cc1Cl | -3.86% (inactive)
77 | O=C(CSc1nccn1Cc1ccc(F)cc1)NCc1ccccc1 | 1.55% (inactive)
78 | O=C(COc1ccc(S(=O)(=O)N2CCCCC2)cc1)NCc1ccccn1 | 36.9% (active)
79 | Cc1ccc(CN2CCc3nc(N4CCN(C)CC4)ncc3C2)cc1 | -1.43% (inactive)
80 | Cc1cccc(-c2nc(SCc3ccc(Br)cc3)n3[nH]c(=O)cc3n2)c1 | 4.69% (inactive)
81 | COc1cccc(CN(C)CC(=O)Nc2ccccc2C(=O)Nc2ccccc2)c1 | 2% (inactive)
82 | COc1ccccc1N1CCN(c2ccc(=O)n(CC(=O)NCc3ccc(OC(C)C)cc3)n2)CC1 | 2.06% (inactive)
83 | C/C(=N/NC(=O)CN1CCN(S(=O)(=O)c2ccc(Br)cc2)CC1)c1ccncc1 | 1.09% (inactive)
84 | Cc1oc2ccc(O)c(CN3CCOCC3)c2c1C(=O)Nc1cccc(Cl)c1C | -0.894% (inactive)
85 | CCOc1ccc(CNC(=O)c2cc(=O)[nH]c3ccc(S(=O)(=O)N4CCCCC4)cc23)cc1 | 5.17% (inactive)
86 | CCC(=O)N1c2ccccc2CC1C(=O)N1CCN(c2ccccc2)CC1 (centres undefined) | -2.98% (inactive)
87 | O=C(Nc1ccccc1N1CCOCC1)c1ccncc1 | 6.76% (inactive)
88 | Cc1cc(OC(C)C(=O)Nc2sc3c(c2C(N)=O)CCCC3)ccc1Cl (centres undefined) | 34.9% (active)
89 | O=C(CN1CCN(c2ncccn2)CC1)Nc1ccccc1C(F)(F)F | 0.988% (inactive)
